Among the data in ChEMBL document CHEMBL3433997, “St. Jude Leishmania screening dataset” (2016) are inhibition values, retold here.

Structures are written as SMILES.

A word on the inhibition: it is the change of the read-out against control, counted positive when it falls.

The assay has as its target Glucose transporter (Leishmania mexicana) (UniProt O61059). Kind of assay: ST_JUDE_LEISH: Cytotoxicity at 2uM final concentration against transgenic Leishmania Mexicana promastigotes LmGT2 that are glucose transport deficient and complemented with the L. Mexicana glucose transporter 2. Activity is measured by DNA content using SYBR green in vitro. The class given is functional.
Turning to `c1ccc(C(c2ccccc2)N2CCC(NCc3ccc(OCCCN4CCCCC4)cc3)CC2)cc1`, the inhibition came out at 10.7%. The value for `Cc1ccc(CCOCCCCCNCC(O)c2cc(Cl)c(N)c(Cl)c2)cc1` (centres undefined) was 0.95%; that for `CCN1CCC(N(Cc2ccc(-c3ccc(C(F)(F)F)cc3)cc2)C(=O)Cn2c(SCc3cccc(F)c3F)cc(=O)c3ccccc32)C1` (centres undefined) was -0.18%; that for `O=c1cc(NCCC(CNCCc2ccccc2)NCc2cc(Br)cc(Br)c2)[nH]c2ccccc12` (centres undefined) was 2.71%. On to `CCN(CCCN1CCCCC1)c1cc(C)nc(Nc2ccc(C)cc2)n1`, for which the inhibition was 0.31%.

On to `COc1cc2c(cc1C(F)(F)F)N(C(=O)Nc1cc(OC(F)(F)F)cc(-c3cccnc3)c1)CC2`, for which the inhibition was -0.44%. The value for `Cn1nccc1C(=O)NCCNCc1cccc(-c2ccc(-c3nc4ccccc4[nH]3)s2)c1` was -1.72%; that for `Cn1cc(CCNc2ccnc(N3CCC(c4ncc[nH]4)CC3)n2)c2ccccc21` was -2.28%. The value for `CCOC(=O)c1ccc(COc2ccc(C)nc2)cc1` was 0.17%.
